Our source for the outcome and AC50 values is PubChem BioAssay (EPA / NIEHS).

For assay [1], the target named is Transcription factor E2F1 (Homo sapiens) (UniProt Q01094). As to the kind of experiment: ATG_E2F_CIS: Attagene CIS-FACTORIAL HepG2 Assay for human E2F Transcription Factor 1 (AID 2282935). The conditions noted are these: HepG2 Attagene cis-reporter, E2F reporter RNA transcripts; actives raise or lower the signal. The gist of the method:
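First, HepG2 cells were transfected with reporter transcription units. Next, they were dosed for 24 h. Then RNA was isolated, converted to cDNA, PCR-amplified, FAM-labeled, HpaI-digested and analyzed by capillary electrophoresis.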

A short description of assay [2]: ATG_M_61_CIS: Attagene CIS-FACTORIAL HepG2 Assay for M61 Transcription Factor (Internal Marker) (AID 2282937). The conditions noted are these: HepG2 Attagene CIS-FACTORIAL M61 internal marker reporter; actives raise or lower the signal. Summed up: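 HepG2 cells transiently transfected with multiplexed cis-promoter reporter units reporting endogenous transcription factor activity, measured 24 h after dosing. Reporter mRNA quantified by RT-PCR and capillary electrophoresis; bidirectional fit against DMSO baseline.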

A short description of assay [3]: ATG_EGR_CIS: Attagene CIS-FACTORIAL HepG2 Assay for human Early Growth Response 1 (EGR1) (AID 2282938). The conditions noted are these: HepG2 Attagene CIS-FACTORIAL EGR reporter mRNA; actives raise or lower the signal. Summed up:
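HepG2 cells transiently transfected with cis-element-driven multiplexed reporter units, dosed for 24 h. EGR1-element reporter mRNA quantified by RT-PCR, 6-FAM labelling, HpaI digestion and capillary electrophoresis; bidirectional fit versus DMSO.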

Assay [4] in a line: ATG_M_19_CIS: Attagene CIS-FACTORIAL HepG2 Assay for M19 Transcription Factor (Internal Marker) (AID 2282939). As to conditions: HepG2 Attagene CIS-FACTORIAL M19 internal marker reporter; actives raise or lower the signal. The gist of the method: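 Signals come from fluorescence of labelled reporter-specific PCR fragments resolved by capillary electrophoresis, following 24 h treatment of HepG2 cells transfected with cis-promoter reporter units; activity was fitted in both directions relative to DMSO.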

Assay [5] is described as follows: ATG_ERE_CIS: Attagene CIS-FACTORIAL HepG2 Assay for Estrogen Response Element (ERE) (AID 2282940). As to conditions: HepG2 ERE cis-reporter, Attagene RNA transcript; actives raise or lower the signal. The gist of the method:
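Fluorescence of capillary-separated, FAM-labelled reporter cDNA fragments indicates reporter mRNA levels in HepG2 cells exposed to chemicals for 24 h. Transient transfection with cis-regulated units; data fitted in both directions against DMSO.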

Assay [6] can be described thus: ATG_Ets_CIS: Attagene CIS-FACTORIAL HepG2 Assay for human Erythroblast Transformation Specific (ETS) (AID 2282941). The conditions noted are these: HepG2 ETS cis-reporter transcription, actives raise or lower the signal. The gist of the method:
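RT-PCR/capillary electrophoresis fluorescence read-out of reporter mRNA; HepG2 transient multi-reporter transfection; 24 h compound exposure; gain or loss of signal fitted bidirectionally relative to DMSO.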

Assay [7] deals with Hepatocyte nuclear factor 3-beta (Homo sapiens) (UniProt Q9Y261). As to the kind of experiment: ATG_FoxA2_CIS: Attagene CIS-FACTORIAL HepG2 Assay for human Forkhead box A2 (FOXA2) (AID 2282942). The conditions noted are these: HepG2 cis-reporter transcription factor activity, 24 h; actives raise or lower the signal. The gist of the method: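 HepG2 transiently transfected with a multiplexed cis-promoter reporter library read endogenous FOXA2 activity. After 24 h compound exposure, reporter mRNA was quantified by RT-PCR, HpaI digestion and capillary electrophoresis. Bidirectional fit against DMSO.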

Assay [8] in a line: ATG_FoxO_CIS: Attagene CIS-FACTORIAL HepG2 Assay for human Forkhead box O (FoxO) (AID 2282943). As to conditions: HepG2 Attagene cis-reporter, FoxO element, mRNA; actives raise or lower the signal. The gist of the method: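 Values reflect reporter mRNA induction or loss in HepG2 cells 24 h post-dosing, fitted bidirectionally with DMSO as negative control and baseline. Detection used RT-PCR and fluorescence capillary electrophoresis.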

A short description of assay [9]: ATG_GATA_CIS: Attagene CIS-FACTORIAL HepG2 Assay for human GATA Binding Protein (AID 2282944). The conditions noted are these: HepG2 GATA cis-element reporter, Attagene multiplex mRNA; actives raise or lower the signal. Summed up: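 After transfecting HepG2 cells with multiple cis-regulated reporter units, chemicals are dosed for 24 h; isolated RNA undergoes RT-PCR and fluorescent labeling before capillary electrophoresis, with activity expressed against DMSO.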

Assay [10] is described as follows: ATG_E_Box_CIS: Attagene CIS-FACTORIAL HepG2 Assay for human Enhancer Box (E-box) (AID 2282936). As to conditions: HepG2 E-box cis-reporter transcription, actives raise or lower the signal. Summed up: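 Endogenous transcription factor activity was sensed in human HepG2 liver cells through transfected cis-promoter reporter units. After 24 h of dosing, total RNA was reverse-transcribed and reporter cDNA resolved by capillary electrophoresis.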

Molecules are shown by their SMILES. The source made the active and inactive calls. The calls were made as follows: active = hit-call score of the fitted dose curve at least 0.9, where 1 is the maximum; inactive = score below 0.9.

Chain of Transcription factor E2F1 (Homo sapiens) (Q01094 whole entry, looked up): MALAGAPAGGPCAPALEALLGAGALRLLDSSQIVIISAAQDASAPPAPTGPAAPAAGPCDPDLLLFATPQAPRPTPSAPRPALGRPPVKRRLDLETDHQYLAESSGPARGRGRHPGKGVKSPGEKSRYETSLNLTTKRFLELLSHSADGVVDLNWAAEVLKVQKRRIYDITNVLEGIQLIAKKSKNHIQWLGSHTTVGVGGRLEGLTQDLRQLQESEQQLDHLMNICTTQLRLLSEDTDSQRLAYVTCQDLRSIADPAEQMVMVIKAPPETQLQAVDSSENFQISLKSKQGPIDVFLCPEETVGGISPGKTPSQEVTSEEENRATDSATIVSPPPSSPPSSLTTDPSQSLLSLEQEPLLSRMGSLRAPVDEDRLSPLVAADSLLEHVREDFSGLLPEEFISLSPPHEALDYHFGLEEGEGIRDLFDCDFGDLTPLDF
Chain of Hepatocyte nuclear factor 3-beta (Homo sapiens) (Q9Y261 whole entry, looked up): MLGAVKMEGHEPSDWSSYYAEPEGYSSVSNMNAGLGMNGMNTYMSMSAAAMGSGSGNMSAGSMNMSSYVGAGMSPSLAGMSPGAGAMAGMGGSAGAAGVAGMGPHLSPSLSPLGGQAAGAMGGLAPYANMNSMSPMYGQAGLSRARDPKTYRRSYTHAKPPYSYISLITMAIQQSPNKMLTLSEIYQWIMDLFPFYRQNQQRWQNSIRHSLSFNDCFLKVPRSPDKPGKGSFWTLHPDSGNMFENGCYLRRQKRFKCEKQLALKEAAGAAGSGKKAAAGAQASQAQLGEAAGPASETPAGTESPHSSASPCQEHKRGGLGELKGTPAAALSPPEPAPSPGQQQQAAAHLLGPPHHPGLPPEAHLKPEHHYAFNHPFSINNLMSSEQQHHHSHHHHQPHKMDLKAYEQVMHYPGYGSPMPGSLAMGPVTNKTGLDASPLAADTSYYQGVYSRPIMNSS

In the case of `O=C(O)c1cc2ccccc2cc1O`, the molecule was called inactive in [1], in assay [2], in assay [3], in assay [4], in assay [5] and in [6]. The molecule was classed as inactive in assay [7], in assay [8] and in assay [9].

In the case of `CC(C)(C)c1cc(CCC(=O)OCCSCCOC(=O)CCc2cc(C(C)(C)C)c(O)c(C(C)(C)C)c2)cc(C(C)(C)C)c1O`, the call in assay [1], in assay [2], in assay [3], in assay [4], in assay [5] and in [6] was inactive. The call in [7], in assay [8] and in assay [9] was inactive.

For the molecule `CC1=C(C=O)C(C)(C)CCC1`, the molecule was classed as inactive in assay [1], in [2], in [3], in assay [4], in assay [5] and in assay [6]. In addition, the call in assay [8] and in [9] was inactive.

As a reminder, the AC50 is the midpoint of the concentration-response curve, whichever way the signal moves. Consider `CC(C)N1C(=O)c2ccccc2C1=O`, for which the result in assay [10], in assay [2], in assay [3], in [4], in assay [6] and in assay [7] was inactive. Besides, the molecule was called inactive in assay [8]. Moreover, the AC50 in [5] is 74.7 µM (active).

Regarding `CC(C)COC(=O)c1ccccc1`, the outcome in [1], in assay [2], in [3], in [5], in assay [6] and in assay [7] was inactive. Further, the outcome in [9] was inactive.

For the molecule `CCC(C)(C)c1cc(O)c(C(C)(C)CC)cc1O`, the molecule was classed as inactive in assay [1], in assay [2], in [5], in [6] and in assay [7]. In addition, the AC50 in [3] is 14.1 µM (active); in assay [8], 10.1 µM (active); in assay [9] it was 27.2 µM (active).

Consider `CCCCCCCCCO`, for which the molecule was classed as inactive in [1], in [2], in assay [3], in [4], in assay [5] and in assay [7]. Also, the call in assay [8] and in assay [9] was inactive.

Consider `CC/C(=C(\c1ccccc1)c1ccc(OCCN(C)C)cc1)c1ccccc1`, for which the molecule was classed as inactive in assay [1], in assay [2], in assay [3], in assay [4], in assay [6] and in [7]. In addition, the call in [9] was inactive.

Take `O=C1CCCCCCCCCCCC(=O)OCCO1`: the result in [1], in assay [2], in [3], in [4], in [5] and in assay [6] was inactive. Besides, the outcome in [8] and in assay [9] was inactive.

Consider `Cc1cccc(O)c1`, for which the molecule was called inactive in assay [1], in [2], in assay [3], in assay [4], in assay [5] and in [6]. Moreover, the outcome in assay [7], in [8] and in assay [9] was inactive.

For the molecule `NCCN1CCNCC1`, the outcome in assay [10], in assay [2], in [3], in assay [4], in assay [6] and in [7] was inactive. Moreover, the molecule was classed as inactive in [8] and in assay [9]. Besides, the half-maximal activity concentration (AC50) in [5] is 32.5 µM (active).

Consider `NNC(=O)OCc1ccccc1`, for which the outcome in assay [10], in assay [2], in assay [3], in assay [6], in assay [7] and in assay [8] was inactive. Besides, the molecule was classed as inactive in [9].

On to `CCCCCCCCSCc1cc(C)c(O)c(CSCCCCCCCC)c1`, for which the outcome in [10], in [2], in [3], in assay [4], in assay [5] and in assay [8] was inactive. Further, the outcome in assay [9] was inactive.

`C=CCCCCCCCCC(=O)OCC`: the outcome in [10], in [2], in assay [3], in [4], in assay [6] and in assay [7] was inactive. Besides, the call in [8] and in [9] was inactive.

For `OCCN1CCOCC1`, the call in assay [2], in assay [3], in assay [4], in assay [6], in [7] and in assay [9] was inactive. The half-maximal activity concentration (AC50) in assay [5] was 21.4 µM (active).

On to `CCCCCCCCCOS(=O)(=O)O`, for which the outcome in [10], in assay [2], in assay [3], in assay [4], in assay [6] and in assay [7] was inactive. Moreover, the call in [9] was inactive. Also, the AC50 in [5] was 5.14 µM (active).

In the case of `CCCCOCCOC(=O)c1ccccc1C(=O)OCCOCCCC`, the molecule was called inactive in assay [2], in assay [3], in [4], in assay [5], in [6] and in assay [7]. In addition, the molecule was called inactive in [8] and in [9].

Turning to `C=C(C)CCCC(C)CCO` (stereo not drawn), the outcome in [10], in assay [2], in assay [3], in [4], in [5] and in assay [6] was inactive. Further, the outcome in [7] and in [9] was inactive.

With `CC(C)=CCCC(C)=CC(=O)O`, the outcome in assay [10], in assay [2], in [3], in [4], in assay [5] and in assay [6] was inactive. For the same molecule, the result in [8] and in [9] was inactive.

As for `CC(=O)OCC=C(C)CCC=C(C)CCC=C(C)C`, the result in [10], in assay [2] and in assay [3] was inactive. For the same molecule, the half-maximal activity concentration (AC50) is 183 µM (active) in assay [4]; 179 µM (active) in [6]; 146 µM (active) in assay [7]; 128 µM (active) in [8]; 167 µM (active) in assay [9].

As to `CCn1cc(C(=O)O)c(=O)c2ccc(C)nc21`, the outcome in [10], in assay [2], in assay [3], in [4], in [5] and in assay [6] was inactive. For the same molecule, the outcome in [8] and in [9] was inactive.

As for `CCCCCCC(C)O` (stereo not drawn), the outcome in assay [2], in [3], in [5], in assay [6], in assay [8] and in assay [9] was inactive.
